CYP2C19 act: increases human CYP2C19 enzyme activity; P33261; recombinant CYP2C19, luciferin-H EGE luminescence; active compounds read high; 0 = fully inhibited enzyme, 1 = untreated enzyme; activation factor at 5 µM; 96,000 tested, under 10 active; AID 1025;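 active = activation factor of at least 2 at 5 µM in the primary screen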;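 also: 0 = wells with 2.5 mM tranylcypromine and 1 = vehicle-only wells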
CYP2C9 activ: CYP2C9 (human) activation | 96,000 tested, 1.4% active | recombinant CYP2C9, luciferin-H conversion, luminescence; active compounds read high; factor 1 = untreated enzyme, 0 = blocked | P11712 | activation factor at 5 µM;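 active = activation factor of 2 or more for CYP2C9 at a 5 µM dose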;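 also: 0 = sulfaphenazole-blocked wells and 1 = vehicle-only wells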
Pyk2 oligo antag: blocks oligomerization of human Pyk2 in cells; z-score (the deposit names both 25 µM and 10 µM); Q293 cells, Pyk2 FERM NanoBiT luminescence; active compounds read low; 99,000 tested, 0.83% active; AID 1347419; Q14289;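 active = Z-score of -3 or lower, scaled per plate to the spread of control and sample wells; inactive = z-score above -3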;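 also: negative z-score means lost luminescence so less FERM oligomerization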
Target sequence (Q14289 whole entry, looked up): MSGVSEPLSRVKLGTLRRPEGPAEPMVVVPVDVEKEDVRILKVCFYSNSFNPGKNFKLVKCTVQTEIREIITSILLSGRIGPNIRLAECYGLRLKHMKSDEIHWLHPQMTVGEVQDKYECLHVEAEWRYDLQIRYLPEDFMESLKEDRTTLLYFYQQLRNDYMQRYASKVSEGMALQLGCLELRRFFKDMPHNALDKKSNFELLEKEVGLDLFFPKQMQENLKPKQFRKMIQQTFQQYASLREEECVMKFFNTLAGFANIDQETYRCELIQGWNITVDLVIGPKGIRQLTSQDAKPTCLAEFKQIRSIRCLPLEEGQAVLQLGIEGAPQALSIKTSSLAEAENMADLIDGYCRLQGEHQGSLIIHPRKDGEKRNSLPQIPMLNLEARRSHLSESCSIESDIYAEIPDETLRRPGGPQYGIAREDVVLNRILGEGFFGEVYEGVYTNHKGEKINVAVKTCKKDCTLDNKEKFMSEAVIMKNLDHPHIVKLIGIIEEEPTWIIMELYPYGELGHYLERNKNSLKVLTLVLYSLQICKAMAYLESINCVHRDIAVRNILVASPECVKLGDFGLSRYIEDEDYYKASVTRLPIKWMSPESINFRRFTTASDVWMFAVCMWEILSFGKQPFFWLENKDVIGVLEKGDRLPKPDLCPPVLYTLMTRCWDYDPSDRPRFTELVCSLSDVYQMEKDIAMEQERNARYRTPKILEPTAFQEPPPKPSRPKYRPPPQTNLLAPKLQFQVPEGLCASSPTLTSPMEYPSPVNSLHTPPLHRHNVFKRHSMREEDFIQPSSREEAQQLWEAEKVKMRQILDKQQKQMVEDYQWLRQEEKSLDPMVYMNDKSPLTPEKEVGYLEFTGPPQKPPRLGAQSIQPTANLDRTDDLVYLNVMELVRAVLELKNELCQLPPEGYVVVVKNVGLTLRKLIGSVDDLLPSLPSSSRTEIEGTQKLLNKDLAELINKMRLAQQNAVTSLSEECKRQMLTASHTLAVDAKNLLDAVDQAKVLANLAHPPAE
CYP2C19 inhib: blocks human cytochrome P450 2C19. P33261. CYP2C19 Supersomes, luciferin-H EGE luminescence, 30 min. inhibition, % at 5 µM. 96,000 tested, 21% active. AID 778;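 active = CYP2C19 inhibition above a set limit at 5 µM in the primary screen, cut at about 50% in these data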;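 also: plate controls were negative control wells for no effect and 2.5 mM tranylcypromine positive control for full effect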
CYP2C9 inh: blocks human cytochrome P450 2C9 | inhibition, % at 5 µM | CYP2C9 Supersomes, luciferin-H conversion, luminescence | 96,000 tested, 20% active;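 active = blocking of liver enzyme CYP2C9 beyond about 50% at 5 µM, limit read from the data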
Numbers without * were called inactive; . = no result shown. Sampled rows, rich in hits. Any-hit rate of the full collection: about 28%.

SMILES	CYP2C19 act	CYP2C9 activ	Pyk2 oligo antag	CYP2C19 inhib	CYP2C9 inh
CC(O)CN1C(=O)C(CC(=O)Nc2ccc(Cl)cc2)SC1=Nc1ccccc1 (stereo not drawn)	0.3	0.3	-1.4	72*	67*
COc1ccc(N=C2SCC(=O)N2c2ccc(OC)cc2)cc1	0.8	1	0.28	21	-3
CCC(CC)C(=O)Nc1cccc(/C(C)=N/NC(=O)c2ccccc2Cl)c1	0.5	0.6	-0.41	51*	42
N#CC1=C(N)Oc2cc(N)ccc2C1C1CC=CCC1 (stereo not drawn)	0.1	0.2	0	89*	76*
Cc1ccc(S(=O)(=O)N2CCN(C(=O)CN3CCN(C)CC3)C2)cc1	1	0.9	-0.32	0	6
c1ccc(COc2ccc(Nc3ncnc4nc[nH]c34)cc2)cc1	0.7	0.7	.	26	32
COc1c2occc2c(OC)c2c(=O)cc(C(F)(F)C(F)(F)F)oc12	0	0.4	-3.2*	98*	61*
COC(=O)C1=C(N)Oc2c(oc(CO)cc2=O)C1c1ccccc1F (stereo not drawn)	1	0.9	0.11	-1	9
CCSc1nnc(NC(=O)CSc2nnc(-c3c[nH]c4ccccc34)n2CC)s1	0.8	0.7	.	19	33
COc1cccc(-c2csc(NC(C)=O)n2)c1	0.7	0.8	0.2	27	24
CC(C)(C)CC(=O)N1CCC(c2nc3c(nnn3Cc3c(F)cccc3Cl)c(=O)[nH]2)CC1	0.5	0.2	-0.93	52*	82*
CCOC(=O)c1nn(-c2ccccc2)c2nc(Nc3ccccc3)cc(=O)n12	1	0.8	-0.17	1	17
CCC(COC(=O)Nc1cccc(C)c1)NC(=O)OCC(C)C (stereo not drawn)	0.1	0.4	0.83	93*	55*
CCOc1cc(C#N)c(NC(=O)CSc2nnnn2-c2ccc(OC)cc2)cc1OCC	1	0.9	-0.52	4	5
O=C1c2ccccc2C(=O)N1CCCCN(C(=O)c1ccco1)c1ccc(Cl)cc1	0.4	0.2	-0.62	57*	82*
O=C(CS(=O)(=O)Cc1ccccc1)Nc1nc2ccccc2s1	0.5	0.5	-0.4	54*	55*
Cc1ccccc1Cn1cnc2c([N+](=O)[O-])c(C)c(C)cc21	0.5	0.6	-0.92	46	39
O=C(Nc1ccc(F)cc1)c1ccccc1CC[N+](=O)[O-]	0.7	1	-0.33	30	1
O=C(OCC(=O)N1CCN(c2ccccc2)CC1)c1ccc2ncsc2c1	0.3	1.6	0.04	73*	-63
Cc1ccccc1C(=O)/C=C1\NC(=O)CS1	0.9	0.8	0.7	7	15
O=C(OCC(=O)N1CCN(C(=O)c2ccco2)CC1)c1cc(-c2ccc(F)cc2)nc2ccccc12	0.9	0.6	-1.4	12	40
COc1ccc2c(c1)C(C)CC(C)(C)N2C(=O)CSc1ncn[nH]1 (stereo not drawn)	0.1	0.4	0.39	88*	64*
COc1ccc(S(=O)(=O)N2CCC(C(=O)Nc3cccc(Cl)c3)CC2)cc1OC	0.5	1.1	0	53*	-9
Cc1ccc(C)c(NC(=S)NCCc2ccc(S(N)(=O)=O)cc2)c1	.	.	0.44	.	.
Cc1cccc(Cn2c(C(C)(C)C)cc3cccnc32)c1	0.9	1	0.52	9	-5
SMILES	CYP2C19 act	CYP2C9 activ	Pyk2 oligo antag	CYP2C19 inhib	CYP2C9 inh
Cn1c(C(=O)N2CCN(c3ncccn3)CC2)cc2c(=O)n(C)c3ccccc3c21	0.8	0.1	.	17	93*
CC(C)Oc1ccc2ccccc2c1C=O	0.8	0.8	0.37	21	21
CS(=O)(=O)N(CC(=O)NCCSCc1cccc(Cl)c1)c1ccc2c(c1)OCO2	0.1	0.2	0.18	88*	82*
CCc1ccc(/C=C2/SC(=S)N(CC(=O)Nc3nc4ccccc4s3)C2=O)cc1	0.9	0.5	0.09	15	53*
Cc1nc(SCC(=O)NCc2ccccc2)c2oc3ccccc3c2n1	0.7	0.2	-1.3	30	79*
S=C(NN=C(C1CC1)C1CC1)Nc1ccccc1	.	.	-0.57	.	.
CC(C)(C)C1=Nn2c(nnc2C2CCCCC2)SC1	0.3	0.6	-0.4	68*	45
Cc1ccc(-c2csc(NC(=O)c3cccc(S(=O)(=O)N4CCN(C)CC4)c3)n2)cc1	0	0.9	-0.17	97*	6
CCOC(=O)CSc1n[nH]c(NC(=O)c2cccc(C(F)(F)F)c2)n1	0.6	0.6	0.99	41	38
COc1ccc(C2=NN(C(C#N)c3ccc(OC)c(OC)c3)C(c3ccccc3)C2)cc1 (stereo not drawn)	0.6	0.3	-0.6	42	68*
CCCCn1nc(CC(=O)O)c2ccccc2c1=O	0.3	1	0.75	69*	3
CCOc1ccccc1OCCCC(=O)NC1=NCCS1	0.6	1.7	0.48	37	-69
Cc1ccc2[nH]c(=O)c(CN(CC3CCCO3)S(=O)(=O)c3cccc4nsnc34)cc2c1 (stereo not drawn)	0.2	0.1	-1	79*	91*
Cc1nc2ccc(S(=O)(=O)Nc3ccccc3C)cc2s1	0	0.3	-0.76	97*	70*
O=C(N/N=C/c1ccc([N+](=O)[O-])o1)c1cc(-c2cccc(Br)c2)nc2ccccc12	0.9	0.4	-1.5	9	56*
Cc1cc(C)cc(NC(=O)CSc2nnc(-c3ccccc3Br)o2)c1	0.6	0.6	-1.1	39	37
COc1ccccc1-c1nnc2sc(COc3ccccc3)nn12	0.7	0.6	-0.51	28	37
O=C(COc1ccc2ccccc2c1)NC1=NCCS1	0.4	1.6	0.59	65*	-59
COc1cccc(CN=CC2=C(O)CC(C)(C)CC2=O)c1OC	0.8	0.9	0.01	19	12
Cc1ccc(-c2nnc(N3CCN(C(=O)CSc4ncn[nH]4)CC3)c3ccccc23)cc1	0.3	0.4	-0.64	70*	64*
Cc1ccc(S(=O)(=O)N(C)CC(=O)Nc2cccc(C)n2)cc1	0.8	1.3	0.34	23	-25
O=C(/C=C/c1ccc(Cl)cc1)c1cccnc1	0.1	0.5	-1.2	94*	52*
Cc1ccc(NC(=O)c2ccccc2)s1	0.4	0.6	1	58*	38
COC(c1ccccc1)c1c(-c2ccccc2)nn(C)c1Cl (stereo not drawn)	0.1	0.3	1.4	94*	71*
CC(C)c1nnc(NC(=O)C2c3ccccc3Oc3ccccc32)s1	0.9	0.8	-1.3	7	20
O=C(CN1C(=O)CSC1=O)Nc1ccccc1F	1	0.9	0.54	1	11
CCn1c(SCC(=O)c2ccc(NS(=O)(=O)c3ccccc3)cc2)nnc1-c1cccs1	0.8	0.1	-0.27	22	94*
Fc1cccc(C2CC(c3cccc(Br)c3)Nc3nnnn32)c1 (stereo not drawn)	0	0.1	-0.35	95*	95*
Cc1c(NC(C)c2ccccc2O)c(=O)n(-c2ccccc2)n1C (stereo not drawn)	0.5	0.9	-0.32	48	10
